Inconclusive results are not listed. Entries that show only a call come without a potency. Values without a mark were called inactive. Active and inactive are the calls of the source. Calls follow the shape of the full dose curve.
Assay: p53 small molecule agonists, cell-based qHTS assay with rat liver microsomes (AID 1963578)
In short: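 p53RE-bla cells were exposed to compounds together with rat liver microsomes (0.5 mg/mL final) and NADPH (0.5 mg/mL final) for 16 h at 37 C, then read by LiveBLAzer beta-lactamase fluorescence after 2 h at room temperature.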

SMILES | activation | Potency
C=CCCCCCCCCCCC | -3.89% [at 5.99 µM] | –
CC(C)CCCCOC(=O)c1ccccc1C(=O)OCCCCC(C)C | – | inactive
CC(=O)OCCc1ccccc1 | – | inactive
Oc1ccc(/C=C/c2cc(O)cc(O)c2)cc1 | – | inactive
COC(=O)CCCCC(=O)O | – | inactive
CC(=O)O[C@@H]1CC2C3CCc4cc(OC(=O)c5ccccc5)ccc4C3CCC2(C)[C@H]1OC(C)=O (stereo partly drawn) | – | inactive
COC(=O)c1ccccc1C(=O)c1ccc(OCCN2CCCCC2)cc1 | – | inactive
C=CCOCC(CC)(CO)COCC=C | – | inactive
C=CCCCCCCCC | – | inactive
CC1(C)C(=O)N(Br)C(=O)N1Cl | – | inactive
O=C(O)/C=C/c1cnc[nH]1 | – | inactive
CCCOC(=O)C(C)O (stereo not drawn) | – | inactive
CCCc1ccc(N)cc1 | – | inactive
CSc1cnccn1 | – | inactive
CC(O)C(CO)C(C)O (stereo not drawn) | – | inactive
CC1CC(=O)CC(C)(C)C1 (stereo not drawn) | – | inactive
c1ccc2c(c1)CCC2 | – | inactive
COCCOCCOCCOCCO | – | inactive
CCN1C(=O)c2ccccc2C1Nc1ccc(OCCN2CCCCC2)cc1 (stereo not drawn) | – | inactive
O=C(O)c1cc(=O)[nH]c(=O)[nH]1 | – | inactive
Oc1ccc2c(c1)OC[C@@H](N1CCC(O)(c3ccc(F)cc3)CC1)[C@H]2O | – | inactive
Clc1nc(Cl)c(Cl)c(Cl)c1Cl | – | inactive
C1COC1 | – | inactive
O=Nc1ccc(NO)cc1 | – | inactive
CCNc1nc(N)nc(Cl)n1 | – | inactive
C[C@@H]1O[C@@H](OC[C@H]2O[C@@H](Oc3c(-c4ccc(O)c(O)c4)oc4cc(O)cc(O)c4c3=O)[C@H](O)[C@@H](O)[C@@H]2O)[C@H](O)[C@H](O)[C@H]1O | – | inactive
CC(=O)CC(N)=O | – | inactive

SMILES | activation | Potency
NC(=S)Nc1cccc2ccccc12 | 0.459% [at 5.99 µM] | –
N#[N+]c1ccc2c(S(=O)(=O)[O-])cccc2c1O | – | inactive
O=C(O)c1ccc([N+](=O)[O-])cc1 | – | inactive
Cc1cnccn1 | – | inactive
CCOC(=O)OC(=O)OCC | – | inactive
CSc1nnc(C(C)(C)C)c(=O)[nH]1 | – | inactive
COC(CC(C)CCCC(C)(C)O)OC (stereo not drawn) | – | inactive
Cc1ccc(C(=O)c2cc(O)c(O)c([N+](=O)[O-])c2)cc1 | – | inactive
O=C(O[C@@H]1Cc2c(O)cc(O)cc2O[C@@H]1c1cc(O)c(O)c(O)c1)c1cc(O)c(O)c(O)c1 | – | inactive
CCOCOCC | – | inactive
Oc1ccc(C(c2ccc(O)cc2)C(Cl)(Cl)Cl)cc1 | – | inactive
Cc1cc(O)c(Cl)cc1C | – | inactive
CC/C=C\C#N | – | inactive
O=P(OC(CCl)CCl)(OC(CCl)CCl)OC(CCl)CCl | – | inactive
Nc1ccc(S(=O)(=O)Nc2ccc(Cl)nn2)cc1 | – | inactive
CC(C)COC(=O)c1ccc(N)cc1 | – | inactive
COc1cc(C(=S)N2CCOCC2)ccc1O | – | inactive
N[C@H]1C(O)O[C@H](CO)[C@@H](O)[C@@H]1O (stereo partly drawn) | – | inactive
NCCO | – | inactive
OCC(CO)N[C@H]1C[C@](O)(CO)[C@@H](O)[C@H](O)[C@H]1O | – | inactive
O=C(O[C@@H](C(=O)O)[C@@H](OC(=O)c1ccccc1)C(=O)O)c1ccccc1 | – | inactive
CC(=O)OCCN(CCOC(C)=O)c1ccc(N=Nc2ccc([N+](=O)[O-])cc2C#N)cc1 | – | inactive
Nc1ccc(NCCO)c([N+](=O)[O-])c1 | – | inactive
CCCCOC(=O)CCCCCCCC(=O)OCCCC | – | inactive
NC(=O)c1ccccc1N | – | inactive
CC(C)Nc1ccccc1 | – | inactive
